# This is one part of a sample in which the strongest signals are shown more often than they occur.
# B1: Surfactant Protein D (Human); Neck + Carbohydrate Recognition Domain (NCRD) (Homo sapiens) (protein)
# chain: MLLFLLSALVLLTQPLGYLEAEMKTYSHRTMPSACTLVMCSSVESGLPGRDRDGREGPRGEKGDPGLPGAAGQAGMPGQAGPVGPKGDNGSVGEPGPKGDTGPSGPPGPPGVPGPAGREGALGKQGNIGPQGKPGPKGEAGPKGEVGAPGMQGSAGARGLAGPKGERGVPGERGVPGNTGAAGSAGAMGPQGSPGARGPPGLKGDKGIPGDKGAKGESGLPDVASLRQQVEALQGQVQHLQAAFSQYKKVELFPNGQSVGEKIFKTAQFVKPFTEAQLLCTQAGGQLASPRSAAENAALQQLVVAKNEAAFLSMTDSKTEGKFTYPTGESLVYSNWAPGEPNDDGGSEDCVEIFTNGKWNDRACGEKRLVVCEF
# Tests used:
# Assay in all cases: glycan array binding signal (z-score within array); higher = stronger binding
# Details in all cases: glycan notation: IUPAC condensed, linker removed
# [1] = target: Fuc(a1-3)[Gal(b1-4)]GlcNAc(b1-3)Gal(b1-3)[Fuc(a1-4)]GlcNAc
# How it was run: (§1)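 Glycan array binding is given as a within-array Z-score, which can be read as non-binding when negative. The arrays, 3228 of them, came from the Consortium for Functional Glycomics database and were retained only where the protein sequence was available. Z-scores were averaged across arrays of the same protein sequence at different concentrations or buffers and across linkers.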
# [2] = target: Fuc(a1-3)[Gal(b1-4)]GlcNAc(b1-4)Gal(b1-4)[Fuc(a1-3)]GlcNAc(b1-4)Gal(b1-4)[Fuc(a1-3)]GlcNAc
# How it was run: as §1
# Gal(a1-6)Glc = target: Gal(a1-6)Glc
# How it was run: as §1
# Gal(b1-3)Gal(b1-4)GlcNAc = target: Gal(b1-3)Gal(b1-4)GlcNAc
# How it was run: as §1
# Gal(b1-3)GlcNAc = target: Gal(b1-3)GlcNAc
# How it was run: as §1
# [3] = target: Gal(b1-3)GlcNAc(b1-2)Man(a1-3)[Gal(b1-3)GlcNAc(b1-2)Man(a1-6)]Man(b1-4)GlcNAc(b1-4)GlcNAc
# How it was run: as §1
# [4] = target: Gal(b1-3)GlcNAc(b1-3)Gal(b1-4)Glc
# How it was run: as §1
# [5] = target: Gal(b1-3)[Fuc(a1-4)]GlcNAc
# How it was run: as §1
# [6] = target: Gal(b1-3)[Fuc(a1-4)]GlcNAc(b1-3)Gal(b1-4)[Fuc(a1-3)]GlcNAc
# How it was run: as §1
# [7] = target: Gal(b1-4)GlcNAc(b1-3)[Gal(b1-4)GlcNAc(b1-6)]Gal(b1-4)GlcNAc
# How it was run: as §1
# Gal6S(b1-4)Glc = target: Gal6S(b1-4)Glc
# How it was run: as §1
# [8] = target: GlcNAc(b1-3)[GlcNAc(b1-6)]GalNAc
# How it was run: as §1
# [9] = target: GlcNAc(b1-4)GlcNAc(b1-4)GlcNAc
# How it was run: as §1
# [10] = target: GlcNAc(b1-4)GlcNAc(b1-4)GlcNAc(b1-4)GlcNAc(b1-4)GlcNAc(b1-4)GlcNAc
# How it was run: as §1
# [11] = target: Man(a1-2)Man(a1-2)Man(a1-3)Man
# How it was run: as §1
# [12] = target: Man(a1-2)Man(a1-2)Man(a1-6)[Man(a1-3)]Man
# How it was run: as §1
# [13] = target: Man(a1-2)Man(a1-3)[Man(a1-2)Man(a1-6)]Man
# How it was run: as §1
# [14] = target: Man(a1-2)Man(a1-3)[Man(a1-6)]Man(a1-6)[Man(a1-2)Man(a1-3)]Man(b1-4)GlcNAc(b1-4)GlcNAc
# How it was run: as §1
# [15] = target: Man(a1-2)Man(a1-6)[Man(a1-3)]Man(a1-6)[Man(a1-2)Man(a1-2)Man(a1-3)]Man(b1-4)GlcNAc(b1-4)GlcNAc
# How it was run: as §1
# [16] = target: Man(a1-3)[Man(a1-6)]Man(a1-6)[Man(a1-2)Man(a1-3)]Man(b1-4)GlcNAc(b1-4)GlcNAc
# How it was run: as §1
# Neu5Ac(a2-3)Gal = target: Neu5Ac(a2-3)Gal
# How it was run: as §1
# [17] = target: Neu5Ac(a2-3)Gal(b1-3)[Fuc(a1-4)]GlcNAc(b1-3)Gal(b1-4)[Fuc(a1-3)]GlcNAc
# How it was run: as §1
# [18] = target: Neu5Ac(a2-3)[GalNAc(b1-4)]Gal(b1-4)Glc
# How it was run: as §1
# [19] = target: Neu5Ac(a2-3)[Neu5Ac(a2-6)]GalNAc
# How it was run: as §1
# [20] = target: Neu5Ac(a2-8)Neu5Ac(a2-3)[GalNAc(b1-4)]Gal(b1-4)Glc
# How it was run: as §1
# [21] = target: Neu5Ac(b2-6)Gal(b1-4)GlcNAc
# How it was run: as §1
binder,measurement,setting,value
B1,glycan array binding signal (z-score),[1],-0.257
same,glycan array binding signal (z-score),[2],-0.273
same,glycan array binding signal (z-score),Gal(a1-6)Glc,-0.083
same,glycan array binding signal (z-score),Gal(b1-3)Gal(b1-4)GlcNAc,-0.274
same,glycan array binding signal (z-score),Gal(b1-3)GlcNAc,-0.263
same,glycan array binding signal (z-score),[3],-0.275
same,glycan array binding signal (z-score),[4],-0.271
same,glycan array binding signal (z-score),[5],-0.233
same,glycan array binding signal (z-score),[6],-0.053
same,glycan array binding signal (z-score),[7],-0.29
same,glycan array binding signal (z-score),Gal6S(b1-4)Glc,-0.216
same,glycan array binding signal (z-score),[8],-0.258
same,glycan array binding signal (z-score),[9],-0.24
same,glycan array binding signal (z-score),[10],0.127
same,glycan array binding signal (z-score),[11],6.02
same,glycan array binding signal (z-score),[12],5.46
same,glycan array binding signal (z-score),[13],4.89
same,glycan array binding signal (z-score),[14],6.78
same,glycan array binding signal (z-score),[15],5.33
same,glycan array binding signal (z-score),[16],4.68
same,glycan array binding signal (z-score),Neu5Ac(a2-3)Gal,-0.243
same,glycan array binding signal (z-score),[17],0.1
same,glycan array binding signal (z-score),[18],-0.277
same,glycan array binding signal (z-score),[19],-0.296
same,glycan array binding signal (z-score),[20],-0.238
same,glycan array binding signal (z-score),[21],-0.288

# From the supplement of paper PMC8728848
